Compounds without any hit were thinned out: in the full panel of roughly 79,000, 15% have a hit. Unmarked numbers belong to inactive results. The source made the active and inactive calls. Cut-off read from the data, not from the text of the source: active = growth inhibition above about 70%; inactive = the rest.

Results on 10 compounds are retold here after PubChem BioAssay (NCI).

Assay [1] can be described thus: NCI Yeast Anticancer Drug Screen. Data for the rad50 strain (AID 155).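 Note: 0% = growth of vehicle-only cultures of the same strain.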 As to conditions: S. cerevisiae rad50 strain growth inhibition, active compounds read high. Put shortly:
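Yeast carrying a defined DNA repair defect were exposed to test compounds, and growth was compared with vehicle-treated controls to give percent inhibition.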

The nature of assay [2]: NCI Yeast Anticancer Drug Screen. Data for the mec2-1 strain (AID 157). As to conditions: S. cerevisiae mec2-1 strain, active compounds read high. An outline of the steps: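 Using mec2-1 yeast: add compound, measure growth, express inhibition versus vehicle-treated cultures.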
The nature of assay [3]: NCI Yeast Anticancer Drug Screen. Data for the sgs1 mgt1 strain (AID 161).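 Note: 0% = growth of cultures given vehicle only.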 As to conditions: S. cerevisiae sgs1 mgt1 strain, active compounds read high. An outline of the steps: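 This yeast growth screen uses a strain with defined DNA-repair lesions; compound-treated growth is compared with vehicle-treated growth.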
Assay [4] in a line: NCI Yeast Anticancer Drug Screen. Data for the cln2 rad14 strain (AID 165).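 Note: 0% = growth equal to vehicle treated cultures.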 As to conditions: S. cerevisiae cln2 rad14 strain, active compounds read high. Put shortly:
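Yeast strain cln2 rad14, bearing defects in cell cycle control and DNA repair, serves as the test system; values reflect growth inhibition compared with vehicle.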

A short description of assay [5]: NCI Yeast Anticancer Drug Screen. Data for the bub3 strain (AID 167). The conditions noted are these: S. cerevisiae bub3 mutant strain, active compounds read high. Put shortly:
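Compounds were applied to a genetically altered yeast strain carrying a cell-cycle control defect. Growth inhibition was scored against vehicle-treated controls.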

A short description of assay [6]: NCI Yeast Anticancer Drug Screen. Data for the mlh1 rad18 strain (AID 175). As to conditions: S. cerevisiae mlh1 rad18 strain growth inhibition, active compounds read high. An outline of the steps: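 Steps: expose repair-defective yeast to compound; measure growth; express inhibition against vehicle-treated controls.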
The mark [7] stands for this setting: at 5.0 µM (retest, dose inferred, filed as 0.5).
Setting [8] is: at 50.0 µM (retest, dose inferred, filed as 5.0).

For `O=C1C=CC(=O)N1c1cc(Cl)c(Cl)cc1Cl`, the growth inhibition was 32% in assay [1] (setting [7]); 86% (active) in assay [1] (setting [8]); 91.6% (active) in assay [1] (at 50.0 µM); 51% in assay [2] (setting [7]); 98% (active) in assay [2] (setting [8]); 27.1% in assay [2] (at 50.0 µM). For the same compound, the growth inhibition is 101% (active) in assay [3] (setting [7]); 100% (active) in assay [3] (setting [8]); 89% (active) in assay [4] (setting [7]); 100% (active) in assay [4] (setting [8]); 101% (active) in assay [5] (setting [7]); 100% (active) in assay [5] (setting [8]). The growth inhibition in assay [6] (setting [7]) was 32%; in assay [6] (setting [8]), 99% (active); in assay [6] (at 50.0 µM), 91.5% (active).
For the compound `COC(=O)C(=[N+]=[N-])C(=O)c1ccc([N+](=O)[O-])o1`, the growth inhibition in assay [1] (setting [7]) is 32%; in assay [1] (setting [8]), 98% (active); in assay [1] (at 50.0 µM), 56.1%; in assay [2] (setting [7]), 10%; in assay [2] (setting [8]), 99% (active); in assay [2] (at 50.0 µM) it was 55.5%. The growth inhibition in assay [3] (setting [7]) was 18%; in assay [3] (setting [8]) it was 98% (active); in assay [3] (at 50.0 µM) it was 51.8%; in assay [4] (setting [7]), 8%; in assay [4] (setting [8]), 99% (active); in assay [4] (at 50.0 µM), 98.5% (active). Moreover, the growth inhibition in assay [5] (setting [7]) is 6%; in assay [5] (setting [8]) it was 99% (active); in assay [5] (at 50.0 µM) it was 48.5%; in assay [6] (setting [7]), 25%; in assay [6] (setting [8]), 99% (active); in assay [6] (at 50.0 µM), 98.7% (active).
As to `CN(C)c1ccc2cc3c(cc2c1)Oc1ccccc1N3.[Cl][Zn][Cl]`, the growth inhibition in assay [1] (setting [7]) is 36%; in assay [1] (setting [8]) it was 90% (active); in assay [1] (at 50.0 µM) it was 84.2% (active); in assay [2] (setting [7]) it was 38%; in assay [2] (setting [8]) it was 95% (active); in assay [2] (at 50.0 µM), 85% (active). Moreover, the growth inhibition was 37% in assay [3] (setting [7]); 94% (active) in assay [3] (setting [8]); 87.8% (active) in assay [3] (at 50.0 µM); 29% in assay [4] (setting [7]); 94% (active) in assay [4] (setting [8]); 83.9% (active) in assay [4] (at 50.0 µM). In addition, the growth inhibition in assay [5] (setting [7]) is 48%; in assay [5] (setting [8]) it was 95% (active); in assay [5] (at 50.0 µM), 83.8% (active); in assay [6] (setting [7]), 42%; in assay [6] (setting [8]), 91% (active); in assay [6] (at 50.0 µM) it was 83.3% (active).
For `CC(O)C(O)C(O)C(O)C(O)C(=O)NNc1ccccc1` (stereo unspecified), the growth inhibition in assay [1] (setting [7]) was 9%; in assay [1] (setting [8]), 75% (active); in assay [1] (at 50.0 µM), 44%; in assay [2] (setting [7]), -1%; in assay [2] (setting [8]), 37%; in assay [2] (at 50.0 µM), 52.6%. The growth inhibition in assay [3] (setting [7]) was 7%; in assay [3] (setting [8]), 40%; in assay [3] (at 50.0 µM) it was 63.2%; in assay [4] (setting [7]) it was 10%; in assay [4] (setting [8]), 71% (active); in assay [4] (at 50.0 µM) it was 13.5%. For the same compound, the figures for the growth inhibition in assay [6] (setting [7]), in assay [6] (setting [8]) and in assay [6] (at 50.0 µM) were 26%, 85% (active) and 83.2% (active), respectively.
Regarding `OC(Cc1cc(CC(O)(C(F)(F)F)C(F)(F)F)nc(CC(O)(C(F)(F)F)C(F)(F)F)c1)(C(F)(F)F)C(F)(F)F`, the growth inhibition was 8% in assay [1] (setting [7]); 99% (active) in assay [1] (setting [8]); 99.5% (active) in assay [1] (at 50.0 µM); 1% in assay [2] (setting [7]); 100% (active) in assay [2] (setting [8]); 99.5% (active) in assay [2] (at 50.0 µM). Also, the growth inhibition in assay [3] (setting [7]) was -9%; in assay [3] (setting [8]), 99% (active); in assay [3] (at 50.0 µM) it was 99.4% (active); in assay [5] (setting [7]), -15%; in assay [5] (setting [8]), 100% (active); in assay [5] (at 50.0 µM), 99.3% (active). Moreover, the growth inhibition was 19% in assay [6] (setting [7]), 99% (active) in assay [6] (setting [8]) and 99.5% (active) in assay [6] (at 50.0 µM).
Take `COC(=O)[C@]1(C)CCC[C@@]2(C)[C@@H]3C[C@@H]4[C@H]5C[C@@]3(CC[C@@H]21)C[C@@]45C`: the growth inhibition was 31% in assay [1] (setting [7]); 99% (active) in assay [1] (setting [8]); 92.2% (active) in assay [1] (at 50.0 µM); 28% in assay [2] (setting [7]); 99% (active) in assay [2] (setting [8]); 93.5% (active) in assay [2] (at 50.0 µM). Further, the growth inhibition was 34% in assay [3] (setting [7]); 99% (active) in assay [3] (setting [8]); 93.7% (active) in assay [3] (at 50.0 µM); 31% in assay [4] (setting [7]); 99% (active) in assay [4] (setting [8]); 92.3% (active) in assay [4] (at 50.0 µM). Further, the growth inhibition in assay [6] (setting [7]) is 37%; in assay [6] (setting [8]), 99% (active); in assay [6] (at 50.0 µM), 86.8% (active).
As for `O=C(c1ccccc1)N(CCCl)C(=O)N(CCCl)C(=O)c1ccccc1`, the growth inhibition in assay [1] (setting [7]) is 47%; in assay [1] (setting [8]) it was 56%; in assay [1] (at 50.0 µM) it was 78% (active); in assay [2] (setting [7]) it was 68%; in assay [2] (setting [8]), 52%; in assay [2] (at 50.0 µM) it was 48.9%. Further, the growth inhibition is -7% in assay [3] (setting [7]); 68% in assay [3] (setting [8]); 45% in assay [4] (setting [7]); 56% in assay [4] (setting [8]); 23% in assay [5] (setting [7]); 64% in assay [5] (setting [8]). Further, the growth inhibition is 31% in assay [6] (setting [7]), 36% in assay [6] (setting [8]) and 68% in assay [6] (at 50.0 µM).
As for `N=C(N)Sc1cccc[n+]1[O-]`, the growth inhibition is 99% (active) in assay [1] (setting [7]); 99% (active) in assay [1] (setting [8]); 98.8% (active) in assay [1] (at 50.0 µM); 99% (active) in assay [2] (setting [7]); 99% (active) in assay [2] (setting [8]); 98.9% (active) in assay [2] (at 50.0 µM). The growth inhibition in assay [3] (setting [7]) is 100% (active); in assay [3] (setting [8]) it was 99% (active); in assay [3] (at 50.0 µM), 98.2% (active); in assay [5] (setting [7]) it was 100% (active); in assay [5] (setting [8]) it was 99% (active); in assay [5] (at 50.0 µM), 99% (active). Further, the values for the growth inhibition in assay [6] (setting [7]), in assay [6] (setting [8]) and in assay [6] (at 50.0 µM) were 99% (active), 99% (active) and 98.2% (active), respectively.
On to `CC1CC(C)(C)OB(OC(C)CC(C)(C)OB2OC(C)CC(C)(C)O2)O1` (stereo unspecified), for which the growth inhibition in assay [1] (setting [7]) was -4%; in assay [1] (setting [8]), -35%; in assay [1] (at 50.0 µM), 9.6%; in assay [2] (setting [7]), -1%; in assay [2] (setting [8]), -39%; in assay [2] (at 50.0 µM) it was 15.7%. For the same compound, the growth inhibition in assay [3] (setting [7]) was -4%; in assay [3] (setting [8]), -35%; in assay [3] (at 50.0 µM) it was 22.6%; in assay [4] (setting [7]) it was 2%; in assay [4] (setting [8]), -43%; in assay [4] (at 50.0 µM), 83% (active). The results for the growth inhibition in assay [6] (setting [7]), in assay [6] (setting [8]) and in assay [6] (at 50.0 µM) were 0%, -34% and -32.9%, respectively.
`O=C1C=C(Cl)C(=O)c2ccccc21`: the growth inhibition is 90% (active) in assay [1] (setting [7]); 99% (active) in assay [1] (setting [8]); 99% (active) in assay [1] (at 50.0 µM); 35% in assay [2] (setting [7]); 100% (active) in assay [2] (setting [8]); 99% (active) in assay [2] (at 50.0 µM). Besides, the growth inhibition is 30% in assay [3] (setting [7]); 99% (active) in assay [3] (setting [8]); 99.3% (active) in assay [3] (at 50.0 µM); 31% in assay [4] (setting [7]); 98% (active) in assay [4] (setting [8]); 99.1% (active) in assay [4] (at 50.0 µM). For the same compound, the figures for the growth inhibition in assay [6] (setting [7]), in assay [6] (setting [8]) and in assay [6] (at 50.0 µM) were 53%, 99% (active) and 99% (active), respectively.
